In PubChem BioAssay (EPA / NIEHS):
The source made the active and inactive calls. How the source made its calls: active means hit-call score of the fitted dose curve at least 0.9, where 1 is the maximum; inactive means score below 0.9.

target: Aryl hydrocarbon receptor (Homo sapiens) (UniProt P35869); experiment: ATG_Ahr_CIS: Attagene CIS-FACTORIAL HepG2 Assay for human Aryl Hydrocarbon Receptor (Ahr) (AID 2282930); conditions: HepG2 AhR cis-factorial reporter transcription; actives raise or lower the signal
Procedure: ATG_CIS is a cell-based, multiplexed-readout assay that uses HepG2, a human liver cell line, with measurements taken at 24 hours after chemical dosing in a 24-well plate.ATG_Ahr_CIS is one of 52 assay component(s) measured or calculated from the ATG_CIS assay. It is designed to make measurements of mRNA induction, a form of inducible reporter, as detected with fluorescence intensity signals by Reverse transcription polymerase chain reaction (RT-PCR) and Capillary electrophoresis technology.Data from the assay component ATG_Ahr_CIS was analyzed into 1 assay endpoint. This assay endpoint, ATG_Ahr_CIS, was analyzed with bidirectional fitting relative to DMSO as the negative control and baseline of activity. Using a type of inducible reporter, measures of mRNA for gain or loss-of-signal activity can be used to understand the reporter gene at the transcription factor-level as they relate to the gene AHR. Furthermore, this assay endpoint can be referred to as a primary readout, because this assay has produced multiple assay endpoints where this one serves a reporter gene function. To generalize the intended target to other relatable targets, this assay endpoint is annotated to the dna binding intended target family, where the subfamily is basic helix-loop-helix protein.
Human liver HepG2 cells are transiently transfected with multiple reporter transcription units (MRTUs) in 6-well plates using FuGene 6 reagent (Roche; 3 ml FuGene/1 mg DNA). The MRTU constructs are regulated by a cis-regulating element (promoter). […] A major difference between the CIS and TRANS system is that in CIS activities of endogenous TFs are measured, whereas the TRANS assay evaluates changes in activities of exogenous, chimeric NR-Gal4 proteins. […] At the end of 24 hour incubation, total RNA was isolated using TriZol reagent (Invitrogen). The isolated RNA is then reverse-transcribed using oligo(dT) primer and Mo-MLV reverse transcriptase (Invitrogen) with DNAse I (Ambion) treatment for 30 min. The one-tenth of the produced cDNA was amplified by PCR using Taq DNA polymerase (Invitrogen) and two reporter sequence-specific primers. The PCR products were fluorescently labeled by primer extension with 6-arboxyfluorescein (6-FAM) 5'-labeled reporter sequence-specific primer (2 min at 95 C, 20 s at 68 C and 10 min at 72 C) and these products were digested with 5U of HpaI (New England Biolabs) for 2h at 37 C. […] The raw capillary electrophoresis data was processed using Attagraph software (Attagene).

Chain of Aryl hydrocarbon receptor (Homo sapiens) (P35869 whole entry, looked up): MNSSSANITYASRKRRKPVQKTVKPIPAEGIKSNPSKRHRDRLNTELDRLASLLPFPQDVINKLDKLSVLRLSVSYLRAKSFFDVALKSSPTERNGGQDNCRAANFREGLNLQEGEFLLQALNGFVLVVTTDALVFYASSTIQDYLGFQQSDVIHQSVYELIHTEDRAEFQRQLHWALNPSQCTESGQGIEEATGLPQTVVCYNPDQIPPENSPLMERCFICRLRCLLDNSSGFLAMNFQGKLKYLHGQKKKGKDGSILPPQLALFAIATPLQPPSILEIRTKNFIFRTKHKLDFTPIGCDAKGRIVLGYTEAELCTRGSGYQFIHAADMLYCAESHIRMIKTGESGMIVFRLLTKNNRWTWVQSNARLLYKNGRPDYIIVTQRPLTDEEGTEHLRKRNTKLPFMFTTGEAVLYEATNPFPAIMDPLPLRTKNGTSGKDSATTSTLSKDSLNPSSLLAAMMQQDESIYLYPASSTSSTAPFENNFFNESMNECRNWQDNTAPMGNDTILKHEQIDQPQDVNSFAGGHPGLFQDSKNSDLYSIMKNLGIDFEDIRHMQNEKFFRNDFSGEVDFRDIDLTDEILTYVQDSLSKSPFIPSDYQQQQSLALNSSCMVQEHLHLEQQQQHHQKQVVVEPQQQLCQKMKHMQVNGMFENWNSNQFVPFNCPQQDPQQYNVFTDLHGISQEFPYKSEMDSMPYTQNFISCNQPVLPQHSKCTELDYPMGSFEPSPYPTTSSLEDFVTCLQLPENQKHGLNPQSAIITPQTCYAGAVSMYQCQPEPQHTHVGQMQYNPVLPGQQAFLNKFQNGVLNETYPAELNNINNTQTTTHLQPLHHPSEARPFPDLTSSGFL

Structure (SMILES) | outcome | AC50
CC(=O)c1ccccc1N | inactive | –
CCc1ccc(C)nc1 | inactive | –
O=C1C=CC(=O)N1c1ccccc1 | inactive | –
CCC(Cc1c(I)cc(I)c(N)c1I)C(=O)O (stereo not given) | inactive | –
Oc1ccc2c(c1)CCC2 | inactive | –
CCN(CC)c1ccc2c(c1)Oc1cc(N(CC)CC)ccc1C21OC(=O)c2ccccc21 | – | 7.41 µM (active)
CC(C)CCCC(C)CCO (stereo not given) | inactive | –
Cc1cc(C)c(O)c(C(C)(C)C)c1 | inactive | –
CCCCC(CC)COC(=O)c1ccc(N(C)C)cc1 (stereo not given) | inactive | –
CCCCOC(=O)[C@H](C)O | inactive | –
O=C(c1ccccc1)c1ccc(O)cc1O | inactive | –
CC1=CCC(=O)O1 | inactive | –
NC(=O)C(F)(F)C(F)(F)C(F)(F)C(F)(F)C(N)=O | inactive | –
NC(=O)C(F)(F)C(F)(F)C(F)(F)C(F)(F)C(F)(F)C(F)(F)C(F)(F)F | inactive | –
O=C1C=CC(=O)N1c1ccc(Cc2ccc(N3C(=O)C=CC3=O)cc2)cc1 | inactive | –
N#CCCOCCC#N | inactive | –
C=CC(=O)OCCC(F)(F)C(F)(F)C(F)(F)C(F)(F)F | inactive | –
COC(F)(C(F)F)C(F)(F)F (stereo not given) | inactive | –
Cc1cccc(C)n1 | inactive | –
CC(C)OC(=O)COc1ccc(Cl)cc1Cl | inactive | –

Structure (SMILES) | outcome | AC50
O=C(F)C1(F)C(F)(F)C(F)(F)C(F)(F)C(F)(F)C1(F)F | inactive | –
CCN(CCO)S(=O)(=O)C(F)(F)C(F)(F)C(F)(F)C(F)(F)C(F)(F)C(F)(F)C(F)(F)C(F)(F)F | inactive | –
CCc1cccc(C)c1N(C(=O)C(=O)O)C(C)COC (stereo not given) | inactive | –
CCOC(OCC)OCC | – | 31.6 µM (active)
COC(=O)c1ccc(C=O)cc1 | – | 105 µM (active)
O=C(c1ccccc1)c1ccc(Cl)cc1 | inactive | –
CN(C)C(C)(C)CO | inactive | –
Brc1nc2ccccc2s1 | – | 2.56 µM (active)
C=CCOC(=O)CC(C)C | inactive | –
CC(C)(C)c1cc(CCC(=O)NCCCCCCNC(=O)CCc2cc(C(C)(C)C)c(O)c(C(C)(C)C)c2)cc(C(C)(C)C)c1O | inactive | –
CN(N=O)C(=O)N[C@@H]1[C@@H](O)[C@H](O)[C@@H](CO)O[C@@H]1O | inactive | –
CC(=O)CCC(C)C | inactive | –
CC1=CC2C3C=CC(C3)C2C1C (stereo not given) | inactive | –
OC(O)C(F)(F)C(F)(F)F | inactive | –
COCCC(=O)OC | inactive | –
O=C(Cl)C(F)(F)C(F)(F)C(F)(F)C(F)(F)C(F)(F)C(F)(F)F | inactive | –
C[Si](Cl)(Cl)CCC(F)(F)C(F)(F)C(F)(F)C(F)(F)C(F)(F)C(F)(F)F | inactive | –
CCN(CC)c1ccc(C=O)cc1 | inactive | –
C[C@]12CC[C@H]3C(=CCc4cc(O)ccc43)[C@@H]1CCC2=O | inactive | –
Nc1cccnc1N | – | 27.4 µM (active)
